Laboratory results taken from PubChem BioAssay (NCI).
Compounds without any hit were thinned out: in the full panel of roughly 79,000, 15% have a hit. The source made the active and inactive calls. No stated cut-off is given here; in the data, active means growth inhibition above about 70%; inactive means the rest.

Assay: NCI Yeast Anticancer Drug Screen. Data for the rad50EPP+ strain (AID 151);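 further: 0% = growth of vehicle-treated control cultures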
Settings: S. cerevisiae rad50 mutant strain, stronger effect = higher value
Protocol: Growth inhibition of yeast strains with defined genetic alterations is measured as a screen for potential anti-cancer activity. Selected strains with alterations in DNA damage repair or cell cycle control were exposed to compounds and growth inhibition was measured relative to vehicle treated controls. The strain used in this assay is rad50EPP+

Measured: growth inhibition

Cn1c(COc2ccc(/C=N/NC(=O)CCC(=O)N/N=C/c3ccc(OCc4c[n+]5ccccc5n4C)cc3)cc2)c[n+]2ccccc12
inactive: at 1.2 µM -4% | at 3.7 µM -7% | at 11.0 µM -18% | at 33.0 µM -18% | at 100.0 µM 45%

c1ccc(C2=NNC3c4ccccc4-c4ccccc4N3C2)cc1 (stereo not given)
inactive: at 1.2 µM -2% | at 3.7 µM 1% | at 11.0 µM 5% | at 33.0 µM 27% | at 100.0 µM 35%

O=S(=O)(O)CC[S][Sn]([S]CCS(=O)(=O)O)([c]1ccccc1)[c]1ccccc1
inactive: at 1.2 µM -20% | at 3.7 µM -17% | at 11.0 µM -11% | at 33.0 µM -7% | at 100.0 µM -22%

CSc1ccc2c(c1)C(N1CCN(C)CC1)Cc1ccccc1S2 (stereo not given)
inactive: at 1.2 µM -27% | at 3.7 µM -45% | at 11.0 µM -37% | at 33.0 µM -4%
active: at 100.0 µM 91%

O=C1C=CC(=Nc2ccc3c(c2)Cc2cc(Cl)ccc2-3)O1
active: at 1.2 µM 78% | at 3.7 µM 90% | at 11.0 µM 98% | at 33.0 µM 99% | at 100.0 µM 96%

CNc1ccc2[nH]c3ccccc3c2c1
inactive: at 1.2 µM 1% | at 3.7 µM -2% | at 11.0 µM -4% | at 33.0 µM 26% | at 100.0 µM 65%

O=C(O)NCC1CCCCC1 (tested in a mixture with another compound)
inactive: at 1.2 µM 0% | at 3.7 µM -4% | at 11.0 µM -3% | at 33.0 µM 7% | at 100.0 µM 4%

CC(=O)O/N=C/c1c2ccccc2cc2ccccc12
inactive: at 1.2 µM 14% | at 3.7 µM 24% | at 11.0 µM 44% | at 33.0 µM 64% | at 100.0 µM 66%
